Drawing on PubChem BioAssay (NCATS), this text covers Potency for 10 compounds.

Records with an inconclusive call do not appear. The source made the active and inactive calls. Calls come from the whole dose curve; as a rule, active = well fitted curve in the direction sought with a large enough effect; inconclusive = small, poorly fitted or top-dose-only effect, or another doubt; inactive = no such curve, though single readings can be large; an effect the other way counts as inactive or inconclusive.

Assay [1] is described as follows: qHTS of pediatric cancer cell lines to identify multiple opportunities for drug repurposing: Primary screen for Saos-2 cells (AID 1347097). Note: nearly all actives have a fitted effect of over 40% in size. Note: potency is the fitted concentration of half-maximal effect. The gist of the method: (§1)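 Plated cells (500-1,000 per well, growth media) were allowed to settle for 5 hours, treated with compound dilutions for 48 hours, then lysed with CellTiter-Glo for 15 min at room temperature before luminescence reading.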

Assay [2] in a line: qHTS of pediatric cancer cell lines to identify multiple opportunities for drug repurposing: Primary screen for SK-N-SH cells (AID 1347098). Note: nearly all actives have a fitted effect of over 65% in size. Note: potency is the fitted concentration of half-maximal effect. The method in brief:
(§2)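 Cells (500-1,000/well) rested 5 h, then received compounds for 48 h; metabolically active cells were measured by CellTiter-Glo luminescence. Final concentrations spanned up to 46 µM (MIPE, 11-point) or 0.59 nM-46 µM (NPC, 8-point) in primary screens, 11-point in follow-ups.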

A short description of assay [3]: qHTS of pediatric cancer cell lines to identify multiple opportunities for drug repurposing: Primary screen for NB1643 cells (AID 1347099). Note: nearly all actives have a fitted effect of over 50% in size. Note: potency is the fitted concentration of half-maximal effect. The gist of the method: as §1
A short description of assay [4]: qHTS of pediatric cancer cell lines to identify multiple opportunities for drug repurposing: Primary screen for LAN-5 cells (AID 1347100). Note: potency is the fitted concentration of half-maximal effect. The method in brief:
as §2

Assay [5] can be described thus: qHTS of pediatric cancer cell lines to identify multiple opportunities for drug repurposing: Primary screen for Rh18 cells (AID 1347102). Note: nearly all actives have a fitted effect of over 65% in size. Note: potency is the fitted concentration of half-maximal effect. The method in brief: as §2
Assay [6] can be described thus: qHTS of pediatric cancer cell lines to identify multiple opportunities for drug repurposing: Primary screen for OHS-50 cells (AID 1347103). Note: nearly all actives have a fitted effect of over 40% in size. Note: potency is the fitted concentration of half-maximal effect. The method in brief:
as §2

A short description of assay [7]: qHTS of pediatric cancer cell lines to identify multiple opportunities for drug repurposing: Primary screen for RD cells (AID 1347104). Note: nearly all actives have a fitted effect of over 55% in size. Note: potency is the fitted concentration of half-maximal effect. The method in brief:
as §1

Assay [8] in a line: qHTS of pediatric cancer cell lines to identify multiple opportunities for drug repurposing: Primary screen for MG 63 (6-TG R) cells (AID 1347105). Note: nearly all actives have a fitted effect of over 50% in size. Note: potency is the fitted concentration of half-maximal effect. The method in brief: as §1
A short description of assay [9]: qHTS of pediatric cancer cell lines to identify multiple opportunities for drug repurposing: Primary screen for control Hh wild type fibroblast cells (AID 1347106).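 Note: series mostly up to about 46 µM; a drop in luminescence marks cytotoxicity and a rise apparent proliferation; nearly all actives have a fitted effect of over 55% in size.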 The gist of the method:
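Viability after 48 h compound treatment at 37C, 500-1,000 cells/well, read as ATP luminescence with CellTiter-Glo. Primary screens used 11-point (MIPE, 0.78 nM-46 µM) or 8-point (NPC, 0.59 nM-46 µM) final concentrations; follow-up screens used 11-point dilutions.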

Assay [10] in a line: qHTS of pediatric cancer cell lines to identify multiple opportunities for drug repurposing: Primary screen for Rh30 cells (AID 1347107). Note: nearly all actives have a fitted effect of over 75% in size. Note: potency is the fitted concentration of half-maximal effect. The gist of the method:
as §2

The nature of assay [11]: qHTS of pediatric cancer cell lines to identify multiple opportunities for drug repurposing: Primary screen for Rh41 cells (AID 1347108). Note: nearly all actives have a fitted effect of over 70% in size. Note: potency is the fitted concentration of half-maximal effect. The gist of the method:
as §1

Assay [12] is described as follows: qHTS of pediatric cancer cell lines to identify multiple opportunities for drug repurposing: Confirmatory screen for NB1643 cells (AID 1347109). Note: nearly all actives have a fitted effect of over 45% in size. Note: potency is the fitted concentration of half-maximal effect. The gist of the method: as §2
Assay [13] is described as follows: qHTS of pediatric cancer cell lines to identify multiple opportunities for drug repurposing: Confirmatory screen for A673 cells (AID 1347110).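 Note: cells exposed to compound for 48 h before the viability read; nearly all actives have a fitted effect of over 65% in size.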 Note: potency is the fitted concentration of half-maximal effect. The gist of the method:
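Cells plated at 500-1,000/well were treated five hours later with multi-point dilutions up to 46 µM final. After two days, CellTiter-Glo was added and luminescence read.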

The nature of assay [14]: qHTS of pediatric cancer cell lines to identify multiple opportunities for drug repurposing: Confirmatory screen for BT-12 cells (AID 1347112). Note: nearly all actives have a fitted effect of over 55% in size. Note: potency is the fitted concentration of half-maximal effect. The gist of the method: as §2
Assay [15] can be described thus: qHTS of pediatric cancer cell lines to identify multiple opportunities for drug repurposing: Confirmatory screen for NB-EBc1 cells (AID 1347115).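 Note: cells exposed to compound for 48 h before the viability read; nearly all actives have a fitted effect of over 45% in size.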 Note: potency is the fitted concentration of half-maximal effect. The gist of the method:
as §2

Assay [16] in a line: qHTS of pediatric cancer cell lines to identify multiple opportunities for drug repurposing: Confirmatory screen for SJ-GBM2 cells (AID 1347116). Note: nearly all actives have a fitted effect of over 60% in size. Note: potency is the fitted concentration of half-maximal effect. The method in brief: (§3)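 Viability measured as metabolically active cells via CellTiter-Glo luminescence following 48 hours of compound exposure, 11-point dilutions in confirmatory testing. 500-1,000 cells/well plated 5 hours before dosing; controls were DMSO and 2.3 µM bortezomib.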

Assay [17] is described as follows: qHTS of pediatric cancer cell lines to identify multiple opportunities for drug repurposing: Primary screen for BT-12 cells (AID 1347101). Note: nearly all actives have a fitted effect of over 25% in size. Note: potency is the fitted concentration of half-maximal effect. The gist of the method: as §2
Assay [18] in a line: qHTS of pediatric cancer cell lines to identify multiple opportunities for drug repurposing: Confirmatory screen for SK-N-MC cells (AID 1347111).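 Note: cells exposed to compound for 48 h before the readout; nearly all actives have a fitted effect of over 70% in size.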 Note: potency is the fitted concentration of half-maximal effect. The method in brief:
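Seed 500-1,000 cells/well; rest 5 h at 37 degrees C. Pin-transfer compounds, 11-point titration. Incubate 48 h. Add CellTiter-Glo, 15 min RT, read luminescence.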

Assay [19] can be described thus: qHTS of pediatric cancer cell lines to identify multiple opportunities for drug repurposing: Confirmatory screen for LAN-5 cells (AID 1347113). Note: nearly all actives have a fitted effect of over 65% in size. Note: potency is the fitted concentration of half-maximal effect. The method in brief: as §2
Assay [20] can be described thus: qHTS of pediatric cancer cell lines to identify multiple opportunities for drug repurposing: Confirmatory screen for DAOY cells (AID 1347114). The gist of the method:
as §3

In the case of `COc1ccc(-n2nc(C(N)=O)c3c2C(=O)N(c2ccc(N4CCCCC4=O)cc2)CC3)cc1`, the Potency entry in assay [1], in assay [2], in assay [3], in assay [4], in [5] and in assay [6] was “inactive” throughout. Also, the Potency result in assay [7], in [8], in assay [9], in assay [10], in assay [11] and in assay [12] was “inactive” throughout. Besides, the Potency result in assay [13], in [14] and in [15] was “inactive” in each case. Besides, in assay [16], the Potency is 2.33 µM (active).
With `Clc1cccc(-n2nnnc2NCc2ccccc2Oc2ccccn2)c1Cl`, the Potency result in assay [1], in [2], in [3], in assay [4], in [5] and in assay [7] was “inactive” in each case. Also, the Potency entry in [8], in assay [9] and in [10] was “inactive” each time.
Take `CN(C)CC=CC(=O)Nc1cc2c(Nc3ccc(F)c(Cl)c3)ncnc2cc1O[C@H]1CCOC1`: the Potency in [1] was 10.5 µM (active); in assay [2], 24.1 µM (active); in assay [3], 0.296 µM (active); in assay [4], 7.43 µM (active); in assay [17] it was 21.7 µM (active); in assay [5] it was 14.8 µM (active). For the same compound, the Potency is 5.9 µM (active) in [7], 14.8 µM (active) in [8], 14.8 µM (active) in assay [10] and 7.43 µM (active) in assay [11].
Turning to `CC(C)c1cc(C(=O)N2Cc3ccc(CN4CCN(C)CC4)cc3C2)c(O)cc1O`, the Potency in assay [1] was 0.935 µM (active); in [2], 0.482 µM (active); in assay [3], 0.187 µM (active); in assay [4], 0.209 µM (active); in assay [5] it was 0.526 µM (active); in [7], 0.209 µM (active). The Potency was 0.369 µM (active) in assay [12]; 0.293 µM (active) in assay [13]; 0.585 µM (active) in [18]; 16.5 µM (active) in assay [14]; 0.465 µM (active) in assay [19]. In addition, the Potency entry in [10] is “inactive”.
On to `C[C@]1(CO)CN(c2cc(C(=O)Nc3ccc4c(c3)-c3c(c(C(N)=O)nn3-c3ccc(F)cc3)CC4)c(Cl)cn2)C[C@@]1(C)CO`, for which the Potency in [1] was 16.6 µM (active); in [2], 19.2 µM (active); in [3] it was 5.9 µM (active); in assay [4], 5.26 µM (active); in assay [5], 18.7 µM (active); in assay [6], 10.9 µM (active). In addition, in [8], the Potency was 9.35 µM (active).
Regarding `CNC(=O)c1ccc(-c2cnc3ncc(Cc4ccc5ncccc5c4)n3n2)cc1F`, the Potency result in assay [1], in [2], in assay [3], in assay [4], in [17] and in [5] was “inactive” in each case. Besides, the Potency result in [7], in assay [9], in assay [10] and in assay [11] was “inactive” each time.
As for `CC(C)c1cc(-c2n[nH]c(=O)n2-c2ccc3c(ccn3C)c2)c(O)cc1O`, the Potency is 0.118 µM (active) in [1]; 0.242 µM (active) in assay [2]; 0.0662 µM (active) in [3]; 0.0662 µM (active) in [4]; 0.0833 µM (active) in [5]; 0.153 µM (active) in [6]. For the same compound, the figures for the Potency in assay [7] and in assay [13] were 0.059 µM (active) and 18.5 µM (active), respectively. The Potency entry in assay [10], in assay [18], in assay [19], in [15] and in assay [16] was “inactive” each time.
As for `CC1(C)O[C@@H]2C[C@@H]3[C@H]4C[C@@H](F)C5=CC(=O)C=C[C@]5(C)[C@@]4(F)[C@@H](O)C[C@]3(C)[C@]2(C(=O)CO)O1`, the Potency entry in assay [1], in assay [2], in [4], in assay [17], in [5] and in assay [6] was “inactive” in each case. Also, the Potency result in assay [8] and in assay [9] was “inactive” each time. Moreover, the Potency in assay [13] was 0.0928 µM (active); in assay [18], 0.293 µM (active); in assay [14], 0.0737 µM (active); in [20] it was 0.737 µM (active); in assay [15], 11.7 µM (active).
`Cn1cc(-c2[nH]c3cc(NC(=O)[C@H](N)C4CCCCC4)cc4c3c2C=NNC4=O)cn1`: the Potency was 4.69 µM (active) in assay [1]; 19.2 µM (active) in assay [2]; 1.48 µM (active) in [4]; 1.22 µM (active) in assay [6]; 14.8 µM (active) in [7]. Further, the Potency entry in assay [17] and in [9] was “inactive” in each case.
With `CC(O)C1C(=O)N2C(C(=O)O)=C(SC3CNC(C(=O)N(C)C)C3)C(C)C12` (configuration not stated), the Potency entry in assay [1], in assay [2], in assay [4], in assay [17], in assay [5] and in [7] was “inactive” each time. The Potency result in assay [8], in assay [9], in assay [10] and in assay [11] was “inactive” in each case.
